The values that follow come from PubChem BioAssay (Tox21).

Each structure is given as a SMILES string. Values without a mark were called inactive. Inconclusive results are not listed. Active and inactive are the calls of the source. Unless noted, the call rests on the fitted dose curve; in most records, active means well fitted curve in the direction sought with a large enough effect in the repeat runs; inconclusive means weak or mixed curves; inactive means no such curve, though single readings can be large; an effect the other way counts as inactive or inconclusive.

Test [1] is described as follows: qHTS assay to identify small molecule antagonists of the androgen receptor (AR) signaling pathway using the MDA cell line in the presence of 0.5 nM R1881 - cell viability counter screen (AID 1259242). Further: nearly all actives have a fitted effect of over 45% in size. The gist of the method:
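Counter screen for cytotoxicity run in the same wells as the AR antagonist reporter screen: MDA-kb2 cells were treated 16 hr with test compounds and 0.5 nM R1881, then live-cell protease activity was measured by fluorescence.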

A short description of test [2]: qHTS assay to identify small molecule phospholipidosis (PLD) inducers (AID 1259344; active means well fitted curve in the direction sought with a large enough effect; an effect the other way counts as inactive or inconclusive). The gist of the method: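 Fluorescent phospholipid staining (LipidTOX Red) measured by automated microscopy in fixed HepG2 cells after 24 h treatment; nuclei counterstained with Hoechst 33342; amiodarone as reference inducer.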
Test [3] is described as follows: qHTS assay to identify small molecule HDAC inhibitors (AID 1259364). Further: top concentration of the series differs between compounds; nearly all actives have a fitted effect of over 45% in size. A digest of the protocol:
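Luminescence from a cell-permeant luminogenic class I/II HDAC substrate reports endogenous deacetylase activity in intact HCT-116 cells treated with compounds for 2 h.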
A general note: qHTS replaces the single test concentration by a dilution series.

The nature of test [4]: qHTS assay to identify small molecule agonists of the sonic hedgehog signaling (Shh) pathway - cell viability counter screen (AID 1259366). Further: nearly all actives have a fitted effect of over 50% in size. A digest of the protocol: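 Fluorescence from CellTiter-Fluor reports live cells in this counter screen. NIH/3T3-derived Gli1-Luc reporter cells receive test compounds for 24hr at 37C; reagent goes in at 23hr.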
Test [5] can be described thus: qHTS assay to identify small molecule antagonists of the sonic hedgehog signaling (Shh) pathway - cell viability counter screen (AID 1259367). Further: nearly all actives have a fitted effect of over 55% in size. The gist of the method:
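Using CellTiter-Fluor, viability of Gli1-Luc reporter 3T3 cells is read by fluorescence in the wells used for the Shh luciferase assay. Treatment lasts 23 hr with conditioned medium, then reagent 1 hr at 37C.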

Test [6] in a line: qHTS assay to identify small molecule agonists of the sonic hedgehog signaling (Shh) pathway (AID 1259368; calls by dose curve;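 further: NIH/3T3-derived 3T3Gli1-Luc cells carrying a stable Gli1-driven firefly luciferase reporter; series mostly up to about 92 µM; nearly all actives have a fitted effect of over 15% in size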). A digest of the protocol:
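3T3Gli1-Luc (NIH/3T3 clone, stable Gli1-Luc); 4 hr pre-incubation, then cpd in DMSO 24 hr, 37 C/5% CO2; luciferase reagent 30 min RT; luminescence.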

The nature of test [7]: qHTS assay to identify small molecule antagonists of the sonic hedgehog signaling (Shh) pathway (AID 1259369; calls by dose curve; further: nearly all actives have a fitted effect of over 45% in size; further: potency means the concentration at half of the fitted maximal effect). A digest of the protocol:
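3T3Gli1-Luc, conditioned-medium-stimulated, 24hr cpd, 37C/5% CO2; Gli1-driven firefly Luc luminescence after 30min RT with luciferase reagent. Cells plated 4hr before cpd.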

Test [8] concerns the target Estrogen receptor beta (Homo sapiens) (UniProt Q92731). Kind of test: qHTS assay to identify small molecule antagonists of the estrogen receptor beta (ER-beta) signaling pathway (AID 1259378; active means well fitted inhibition curve with a large enough effect in the signal ratio in the repeat runs, not every such curve was filed as active; the % refers to the signal ratio). A digest of the protocol: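 Antagonist mode: compounds added to beta-lactamase reporter HEK293T ER-beta-UAS cells stimulated with E2 (1nM final), 16 hr at 37C. LiveBLAzer B/G FRET substrate, 2 hours room temperature, fluorescence read-out.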

Test [9] is described as follows: qHTS assay to identify small molecule agonists of the androgen receptor (AR) signaling pathway in the presence of an antagonist - cell viability counter screen (AID 1259379).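 Further: MDA-kb2 human breast cancer cells carrying an MMTV luciferase reporter; series mostly up to about 92 µM; nearly all actives have a fitted effect of over 25% in size.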 A digest of the protocol:
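Cells: MDA-kb2 (MMTV-luc, AR and GR elements), 3,000/well, 5 hr settle. Added: nilutamide 3.0uM final, then compounds (15 conc.). Incubation: 16 hr, 37C, no CO2. Read-out: CellTiter-Fluor, 1 hr, fluorescence.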

A short description of test [10]: qHTS assay to identify small molecule agonists of the estrogen receptor beta (ER-beta) signaling pathway - cell viability counter screen (AID 1259380). Further: nearly all actives have a fitted effect of over 30% in size. A digest of the protocol:
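HEK293T ER-beta-UAS-bla; 2% CS-FBS; 6 hr pre-plate, 16 hr cpd at 37C/5% CO2; LiveBLAzer read first, then CellTiter-Glo 30 min RT, luminescence.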

Test [11] can be described thus: qHTS assay to identify small molecule antagonists of the estrogen receptor beta (ER-beta) signaling pathway - cell viability counter screen (AID 1259382).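 Further: HEK293T cells carrying ER-beta-UAS-bla reporter stimulated with estradiol; series mostly up to about 92 µM; nearly all actives have a fitted effect of over 55% in size.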 The gist of the method: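 Cells: ER-beta-UAS-bla HEK293T, 2,000/well, 2% CS-FBS, 6 hr settle. Cpd + E2 (1nM final), 16 hr, 37C/5% CO2. Bla FRET substrate 2 hr RT, then CellTiter-Glo 30 min RT, luminescence.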
Test [12] deals with Estrogen receptor (Homo sapiens) (UniProt P03372). Kind of test: qHTS assay to identify small molecule agonists of the estrogen receptor alpha (ER-alpha) signaling pathway in the presence of an antagonist (AID 1259383; calls by dose curve; further: top concentration of the series differs between compounds; nearly all actives have a fitted effect of over 15% in size). A digest of the protocol: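 VM7Luc4E2, endog. ER-alpha + 4×ERE-luc; charcoal-stripped FBS, phenol red-free, 5 d; 24hr plating; +10.0nM ICI-182,780 (final); cpds 15 conc, 22hr, 37C/5% CO2; ONE-Glo luminescence.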
Estrogen receptor (Homo sapiens), sequence (P03372 whole entry, looked up): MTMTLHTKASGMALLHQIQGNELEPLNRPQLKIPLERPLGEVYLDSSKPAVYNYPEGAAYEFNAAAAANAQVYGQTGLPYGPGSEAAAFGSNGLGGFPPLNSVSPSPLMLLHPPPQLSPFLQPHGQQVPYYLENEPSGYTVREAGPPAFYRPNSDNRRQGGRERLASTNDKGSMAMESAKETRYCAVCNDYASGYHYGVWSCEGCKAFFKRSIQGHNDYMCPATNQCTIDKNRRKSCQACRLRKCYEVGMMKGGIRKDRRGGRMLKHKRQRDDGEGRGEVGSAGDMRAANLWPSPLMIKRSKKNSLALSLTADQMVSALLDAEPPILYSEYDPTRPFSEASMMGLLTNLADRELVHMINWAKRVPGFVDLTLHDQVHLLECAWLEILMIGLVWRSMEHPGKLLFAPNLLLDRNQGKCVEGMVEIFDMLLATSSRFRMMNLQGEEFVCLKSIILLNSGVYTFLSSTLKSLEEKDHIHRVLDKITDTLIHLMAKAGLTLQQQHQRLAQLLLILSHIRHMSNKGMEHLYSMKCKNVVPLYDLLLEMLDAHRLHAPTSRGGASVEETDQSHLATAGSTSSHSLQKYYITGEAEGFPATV

Test [13] in a line: qHTS assay to identify small molecule agonists or antagonists of the thyroid stimulating hormone receptor (TSHR) signaling pathway - wild type cell line counter screen (AID 1259384; calls by dose curve). A digest of the protocol: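 Counter screen in untransfected Hek293: compounds (15-point titration, triplicate) plus phosphodiesterase inhibitor Ro20-1724 added after 18 h plating; 30 min RT. Intracellular cAMP via competitive d2/cryptate immunoassay, 1 h incubation.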

Test [14] in a line: qHTS assay to identify small molecule agonists of the estrogen receptor alpha (ER-alpha) signaling pathway in the presence of an antagonist - cell viability counter screen (AID 1259386).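 Further: series mostly up to about 92 µM; cells exposed to compounds for 22 h at 37 °C before the viability read; nearly all actives have a fitted effect of over 30% in size.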 The gist of the method: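 VM7Luc4E2, stripped-serum pre-culture 5 d; 24hr plating; +ICI-182,780 10.0nM final; cpds 15 conc, 22hr, 37C/5% CO2; CellTiter-Fluor added at 21hr, fluorescence 1hr later.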

The target in test [15] is Estrogen receptor beta (Homo sapiens) (UniProt Q92731). Kind of test: qHTS assay to identify small molecule agonists of the estrogen receptor beta (ER-beta) signaling pathway (AID 1259377; active means well fitted activation curve with a large enough effect in the signal ratio in the repeat runs, not every such curve was filed as active; the % refers to the signal ratio). The gist of the method:
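Screening used GripTite ER-beta-UAS-bla cells held in 2% charcoal-stripped FBS medium. After overnight (16 hr) compound incubation at 37C, beta-lactamase activity was detected with a FRET substrate by fluorescence.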

The target of test [16] is Thyrotropin receptor (Homo sapiens) (UniProt P16473). Kind of test: qHTS assay to identify small molecule antagonists of the thyroid stimulating hormone receptor (TSHR) signaling pathway (AID 1259385; calls by dose curve; further: nearly all actives have a fitted effect of over 20% in size; further: potency means the concentration at half of the fitted maximal effect). The gist of the method:
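Antagonist mode: compound-treated TSHR-expressing HEK293 cells were stimulated with 1.5 ng/mL TSH (final) in presence of Ro20-1724 for 30 min at RT. HTRF cAMP detection after 1 h; each compound tested at 15 concentrations, triplicate.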

The nature of test [17]: qHTS assay to identify small molecule HDAC inhibitors - cell viability counter screen (AID 1259365). Further: series mostly up to about 92 µM; nearly all actives have a fitted effect of over 50% in size. A digest of the protocol:
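To flag cytotoxic hits, 1,500 wild-type HCT-116 cells per well, plated the day before, receive test compounds for 2hr at 37 C before CellTiter-Glo reagent and a luminescence read.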

Thyrotropin receptor (Homo sapiens), sequence (P16473 whole entry, looked up): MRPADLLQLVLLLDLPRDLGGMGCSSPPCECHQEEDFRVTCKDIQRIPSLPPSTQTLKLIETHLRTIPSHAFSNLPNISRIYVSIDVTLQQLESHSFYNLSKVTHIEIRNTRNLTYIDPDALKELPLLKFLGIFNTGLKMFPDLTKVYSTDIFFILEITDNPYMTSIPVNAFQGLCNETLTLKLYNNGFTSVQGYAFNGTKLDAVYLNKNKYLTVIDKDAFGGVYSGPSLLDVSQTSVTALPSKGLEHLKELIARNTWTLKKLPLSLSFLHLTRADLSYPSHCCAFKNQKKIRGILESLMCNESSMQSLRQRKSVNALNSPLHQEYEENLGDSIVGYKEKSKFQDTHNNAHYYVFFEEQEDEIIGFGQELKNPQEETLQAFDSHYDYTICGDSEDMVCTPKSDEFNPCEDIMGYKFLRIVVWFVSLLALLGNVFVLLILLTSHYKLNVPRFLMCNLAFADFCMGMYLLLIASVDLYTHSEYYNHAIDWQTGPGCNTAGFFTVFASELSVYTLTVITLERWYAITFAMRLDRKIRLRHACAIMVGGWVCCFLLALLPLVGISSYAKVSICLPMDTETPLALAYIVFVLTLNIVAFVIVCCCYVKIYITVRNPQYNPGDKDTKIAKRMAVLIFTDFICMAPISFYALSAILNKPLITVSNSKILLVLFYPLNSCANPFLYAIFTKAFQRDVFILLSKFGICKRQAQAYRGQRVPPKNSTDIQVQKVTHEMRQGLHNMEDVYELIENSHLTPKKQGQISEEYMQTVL
Estrogen receptor beta (Homo sapiens), sequence (Q92731 whole entry, looked up): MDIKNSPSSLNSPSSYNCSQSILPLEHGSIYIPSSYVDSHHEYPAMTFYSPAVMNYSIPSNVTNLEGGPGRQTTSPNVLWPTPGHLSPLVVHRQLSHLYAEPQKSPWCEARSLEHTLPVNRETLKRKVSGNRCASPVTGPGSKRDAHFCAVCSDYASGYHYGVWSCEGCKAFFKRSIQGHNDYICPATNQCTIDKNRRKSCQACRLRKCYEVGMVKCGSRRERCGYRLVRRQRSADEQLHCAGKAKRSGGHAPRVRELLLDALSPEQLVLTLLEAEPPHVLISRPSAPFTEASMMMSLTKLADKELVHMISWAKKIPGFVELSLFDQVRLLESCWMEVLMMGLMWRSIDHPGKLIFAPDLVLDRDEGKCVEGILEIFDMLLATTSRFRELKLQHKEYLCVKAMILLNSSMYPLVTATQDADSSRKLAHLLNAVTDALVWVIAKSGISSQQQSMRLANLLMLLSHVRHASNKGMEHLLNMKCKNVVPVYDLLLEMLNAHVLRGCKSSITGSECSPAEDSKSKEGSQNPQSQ

Regarding `CCN[C@H]1CN(CCCOC)S(=O)(=O)c2sc(S(N)(=O)=O)cc21`, the outcome in test [1], in test [2], in test [11] and in test [13] was inactive. The Potency result in test [3], in test [4], in test [5], in test [6], in test [7] and in test [8] was “inactive” each time. The Potency entry in test [9], in [10], in test [12] and in test [14] was “inactive” throughout.
Regarding `Cc1c(-c2ccccc2)oc2c(C(=O)OCCN3CCCCC3)cccc2c1=O`, the result in test [1], in test [2], in test [15], in test [11] and in [13] was inactive. The Potency result in [3], in test [4], in test [5], in test [6], in test [9] and in [10] was “inactive” in each case. The Potency entry in test [12] and in [14] was “inactive” in each case. The Potency in test [16] is 23.7 µM (active).
As for `CCCCC1CCC(=O)O1` (stereo not drawn), the result in test [1], in test [17], in test [15] and in [11] was inactive. Also, the Potency entry in test [3], in test [4], in test [5], in test [6], in test [7] and in [8] was “inactive” each time. The Potency entry in test [9], in [10], in [12], in test [16] and in test [14] was “inactive” in each case.
For the compound `CN1CCC[C@@H]1Cc1c[nH]c2ccc(CCS(=O)(=O)c3ccccc3)cc12`, the result in [1], in [17], in test [11] and in [13] was inactive. Moreover, the Potency result in test [3], in [4], in test [5], in test [6], in test [9] and in test [10] was “inactive” each time. For the same compound, the Potency entry in test [16] and in test [14] was “inactive” each time. Besides, in test [7], the Potency is 13.3 µM (active).
For `FC(F)(F)C(Cl)(Cl)Cl`, the result in [1], in test [17], in [15], in [11] and in [13] was inactive. Also, the Potency entry in test [3], in test [4], in test [5], in test [6], in test [7] and in test [8] was “inactive” throughout. Moreover, the Potency result in test [9], in test [10], in test [12], in test [16] and in test [14] was “inactive” each time.
As for `C=CCCC=C`, the outcome in test [1], in test [17], in test [15], in test [11] and in test [13] was inactive. The Potency entry in test [3], in test [4], in test [5], in test [6], in test [7] and in test [8] was “inactive” each time. Moreover, the Potency entry in [9], in [10], in test [12], in test [16] and in [14] was “inactive” each time.
As to `O=CCCc1ccccc1`, the result in test [1], in test [17], in test [15] and in test [11] was inactive. The Potency entry in [3], in [4], in test [5], in test [6], in [7] and in [8] was “inactive” throughout. The Potency result in test [9], in test [10] and in test [14] was “inactive” each time.
With `O=C(CCCl)NCc1ccccc1`, the result in [1], in test [17], in test [15] and in [11] was inactive. In addition, the Potency entry in test [3], in test [4], in test [5], in test [6], in test [7] and in test [8] was “inactive” each time. For the same compound, the Potency entry in test [9], in [10], in test [12], in test [16] and in test [14] was “inactive” throughout.
With `CCCCCCC`, the result in test [1], in test [17] and in [11] was inactive. For the same compound, the Potency result in test [3], in [4], in test [5], in test [6], in test [7] and in test [9] was “inactive” each time. Moreover, the Potency result in [10], in [12] and in test [14] was “inactive” each time.
